Data: PubChem BioAssay
Records with an inconclusive call do not appear. Active and inactive are the calls of the source.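 How the source made its calls, unless noted: active means binding below the plate cutoff, the plate median minus 3 SD, with a reading above zero; inconclusive means below the plate cutoff but reading exactly zero; inactive means the rest.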

What was measured:
[1] = yeast TOR pathway RPL19A-GFP modulators, primary screen, cell-based, S. cerevisiae, multiplex flow cytometry (AID 1862; in the data active means percent of DMSO control GFP below about 86%;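 further: lower values mimic rapamycin by blocking the RPL19A rise seen in DMSO cells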); conditions: S. cerevisiae RPL19A-GFP strain, flow cytometry fluorescence, 3 h; at 10 µM; stronger effect = lower value
[2] = modulators of MEP2-GFP levels in yeast, primary screen, S. cerevisiae, multiplex flow cytometry (AID 1867;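 active means GFP response, as percent of the DMSO control, above the screen-wide mean plus 3 SD, about 139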;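 further: median GFP channel fluorescence of barcode-gated MEP2-GFP cells measured by flow cytometry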); conditions: S. cerevisiae MEP2-GFP strain, 3 h, at 10 µM, stronger effect = higher value, 100% means same as DMSO wells
[3] = modulators of CIT2-GFP expression in yeast, primary screen, S. cerevisiae, GFP fusion, multiplex flow cytometry (AID 1870;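 active means percent response above a set limit, the screen-wide mean plus 3 SD, cut at about 130% in these data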;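 further: barcoded CIT2-GFP strain pooled with four other GFP strains with rapamycin as positive control; median GFP fluorescence per well over plate mean of DMSO wells so 100% = DMSO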); conditions: 3 h, at 10 µM, stronger effect = higher value
[4] = modulators of LAP4-GFP expression in yeast, primary screen, S. cerevisiae, multiplex flow cytometry (AID 1873;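 active means GFP signal, as percent of the solvent control, above the screen mean plus 3 SD, about 149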); conditions: 3 h, at 10 µM, stronger effect = higher value
[5] = modulators of AGP1-GFP expression in yeast TOR pathway, primary screen, cell-based, multiplex flow cytometry, S. cerevisiae (AID 1887;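 active means GFP signal above the screen-wide mean plus 3 SD, that is over about 124.5% of the solvent control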;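 further: AGP1-GFP fusion strain of S. cerevisiae within a five-strain barcoded multiplex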); conditions: 3 h, at 10 µM, stronger effect = higher value
[6] = inhibitors of CD8+ T cell-vesicle binding, pilot screen, LFA-1/ICAM-1 modulator project, MLPCN validation set, flow cytometry (AID 2523;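 active means response below a set limit, under 55% cells CD8-positive and vesicle-bound, and CD8 cells' 90th-percentile brightness under 279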;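 on vesicle binding response: mean PE anti-B7-1 fluorescence of CD8+ cells relative to row control; 100% = QL9-loaded vesicles with DMSO vehicle in the same plate row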); conditions: 2C mouse CD8+ T cells, at 7 µM, stronger effect = lower value; double positive events: measured here: CD8+/vesicle+ event percentage
[7] = target: Integrin beta-1 (Homo sapiens) + Integrin alpha-4 (Homo sapiens) (UniProt P13612+P05556); test: inhibition of HUTS-21 binding to VLA-4, pilot screen, VLA-4 allosteric modulator project, U937 cells, HUTS-21 mAb, flow cytometry, validation set (AID 2674;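 active means inhibition above 50%, about 3 SD of the validation set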;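 further: antibody binding induced by the VLA-4 ligand LDV present at three times its Kd; 0% = LDV ligand with antibody and no compound and 100% = antibody without LDV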); conditions: HUTS-21 LIBS mAb binding, at 6.7 µM, stronger effect = higher value, binding induced by LDV ligand
[8] = superoxide lowering in aged yeast cells, pilot screen, validation compound set (AID 2706;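 active means superoxide response below 65% of plate, a cut near 3 SD across the whole screen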;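 further: yeast exposed to compound for one week at 30 degrees C before staining; 100% = mean of all compound wells on the same plate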); conditions: S. cerevisiae aging, superoxide DHE fluorescence; at 10 µM; stronger effect = lower value
[9] = target: Beta-adrenergic receptor kinase 1 (Homo sapiens) (UniProt P25098); test: GRK2 binders displacing RNA aptamer, biochemical, validation, human GRK2, bead flow cytometry (AID 488806;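 active means aptamer binding inhibition above 30%, about 3 SD of noise from non-fluorescent compounds; inactive means inhibition at or below 30%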); conditions: bead-bound GRK2, FAM-aptamer displacement, at 10 µM, stronger effect = higher value
[10] = target: Beta-2 adrenergic receptor (Homo sapiens) (UniProt P07550); test: beta2AR agonists driving receptor internalization, pilot screen, cell-based, FAP fluorogen, flow cytometry, validation set (AID 504459;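 active means percent response above 42, roughly 3 SD of non-fluorescent test compounds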;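 further: agonist-driven loss of surface beta2AR via internalization measured by FAP dye flow cytometry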); conditions: Am2.2-beta2AR cells, FAP surface receptor flow cytometry; at 10 µM; stronger effect = higher value
[11] = target: AP-2 complex subunit beta (Homo sapiens) (UniProt P63010); test: inhibitors of arrestin peptide binding to AP2, pilot screen, biochemical, validation set, GST-AP2 beads, flow cytometry (AID 504541;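 active means inhibition above 54%, about 3 SD of non-fluorescent compounds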;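 further: AP2 carries R879A mutation and is captured from E. coli lysate; bead-bound FITC arrestin peptide fluorescence measuring arrestin peptide binding to AP2; 0% = DMSO wells and 100% = excess unlabeled arrestin peptide control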); conditions: FITC arrestin peptide, at 10 µM, stronger effect = higher value, AP2 beta2 appendage fragment, R879A mutant
[12] = yeast V-ATPase proton transport modulators, S. cerevisiae, pHLuorin, HTS validation (AID 504600; in the data active means response above about 15%;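 further: plate controls were DMSO for no effect and reference compound for full effect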); conditions: S. cerevisiae pHLuorin cytosolic pH, at 10 µM, stronger effect = higher value
[13] = tested on: anti-desmoglein-3 scFv antibody binding to human DSG3; test: inhibitors of anti-DSG3 scFv binding to DSG3, pilot screen, biochemical, validation compound set, bead-based, flow cytometry (AID 588368); conditions: Protein G beads, DSG3-Fc, scFv-GFP binding, at 10 µM, stronger effect = lower value;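 further: signal is the median channel fluorescence of bead-bound GFP antibody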
[14] = inhibitors of fungal efflux pumps CDR1, CDR2, MDR1, pilot screen, validation compound set, multiplex, phenotypic (AID 588506;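 active means efflux inhibition above 0.42, the validation set average plus 4 SD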;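 further: Nile Red retained in cells so higher fluorescence means more efflux inhibition; 0 = negative control wells and 1 = enniatin B 25 µM full block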); conditions: S. cerevisiae pump-expressing triplex, Nile Red efflux flow cytometry; at 10 µM; stronger effect = higher value; the pumps come from Candida albicans
[15] = target: ATP-binding cassette sub-family B member 6 (Homo sapiens) (UniProt Q9NP58); test: ABCB6 transporter inhibitors, pilot screen, K562-ABCB6 cells, flow cytometry, validation set (AID 588550;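 active means inhibition above the screen-wide mean plus 3 SD, about 51%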;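 further: 0% = DMSO wells and 100% = benzethonium chloride 70 µM positive control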); conditions: K562-ABCB6 porphyrin accumulation, 1 h, at 10 µM, stronger effect = higher value
[16] = promoters of myeloid differentiation in arrested cells, primary screen, cell-based, GFP/MAC1 double positive, flow cytometry, validation set (AID 588685;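 active means differentiation response of at least 50%, scaled between solvent and reference control, from cells with both markers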;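 further: compound exposure lasts four days before antibody staining and flow analysis; 0% = DMSO wells and 100% = 5 µM fulvestrant positive control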); conditions: ER-HoxA9 marrow cells, stronger effect = higher value, normalized: vehicle 0, fulvestrant 100

Sequence of Beta-adrenergic receptor kinase 1 (Homo sapiens) (P25098 whole entry, looked up): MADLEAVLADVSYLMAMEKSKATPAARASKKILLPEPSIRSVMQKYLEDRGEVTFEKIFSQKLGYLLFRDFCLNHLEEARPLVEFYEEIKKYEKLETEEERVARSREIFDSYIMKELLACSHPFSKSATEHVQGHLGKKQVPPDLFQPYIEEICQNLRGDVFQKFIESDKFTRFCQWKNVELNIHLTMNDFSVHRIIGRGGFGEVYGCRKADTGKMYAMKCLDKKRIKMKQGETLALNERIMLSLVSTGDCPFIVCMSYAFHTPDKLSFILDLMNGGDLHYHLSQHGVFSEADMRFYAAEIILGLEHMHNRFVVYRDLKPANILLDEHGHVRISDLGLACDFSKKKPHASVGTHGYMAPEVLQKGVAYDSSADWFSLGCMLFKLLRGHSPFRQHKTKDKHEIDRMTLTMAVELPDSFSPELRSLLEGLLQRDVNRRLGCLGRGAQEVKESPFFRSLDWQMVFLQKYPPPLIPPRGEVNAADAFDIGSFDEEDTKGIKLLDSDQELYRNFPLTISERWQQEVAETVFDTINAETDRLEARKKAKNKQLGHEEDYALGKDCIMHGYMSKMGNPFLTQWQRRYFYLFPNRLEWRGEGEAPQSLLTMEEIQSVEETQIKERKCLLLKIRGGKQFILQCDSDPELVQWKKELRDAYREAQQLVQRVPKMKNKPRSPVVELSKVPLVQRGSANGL
Sequence of AP-2 complex subunit beta (Homo sapiens) (P63010 whole entry, looked up, the tested form may be a part, one chain of several): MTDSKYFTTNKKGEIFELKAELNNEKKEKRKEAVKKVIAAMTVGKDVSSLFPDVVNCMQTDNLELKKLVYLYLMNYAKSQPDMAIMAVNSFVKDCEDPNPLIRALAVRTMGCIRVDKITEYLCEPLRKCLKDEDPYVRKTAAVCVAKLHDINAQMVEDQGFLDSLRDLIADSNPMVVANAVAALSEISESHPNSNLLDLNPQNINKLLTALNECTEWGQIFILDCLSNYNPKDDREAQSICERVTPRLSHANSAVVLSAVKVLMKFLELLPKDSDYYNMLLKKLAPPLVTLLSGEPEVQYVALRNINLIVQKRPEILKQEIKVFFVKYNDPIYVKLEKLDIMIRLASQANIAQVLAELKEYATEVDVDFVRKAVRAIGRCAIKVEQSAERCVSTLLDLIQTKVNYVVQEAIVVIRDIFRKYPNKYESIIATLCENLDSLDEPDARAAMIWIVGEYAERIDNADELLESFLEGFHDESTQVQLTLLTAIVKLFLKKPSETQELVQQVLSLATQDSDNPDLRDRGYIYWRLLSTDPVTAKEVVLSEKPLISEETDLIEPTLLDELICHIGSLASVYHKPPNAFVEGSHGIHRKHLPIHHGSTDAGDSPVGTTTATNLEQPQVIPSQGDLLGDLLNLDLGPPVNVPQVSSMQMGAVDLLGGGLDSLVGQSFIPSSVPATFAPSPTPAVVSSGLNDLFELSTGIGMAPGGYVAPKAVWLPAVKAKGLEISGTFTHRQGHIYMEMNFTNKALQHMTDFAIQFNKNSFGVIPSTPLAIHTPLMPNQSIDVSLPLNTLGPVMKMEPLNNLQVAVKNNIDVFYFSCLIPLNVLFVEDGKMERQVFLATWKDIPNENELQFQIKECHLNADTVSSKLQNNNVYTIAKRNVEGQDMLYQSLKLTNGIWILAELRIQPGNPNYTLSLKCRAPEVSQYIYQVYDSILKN
Sequence of ATP-binding cassette sub-family B member 6 (Homo sapiens) (Q9NP58 whole entry, looked up): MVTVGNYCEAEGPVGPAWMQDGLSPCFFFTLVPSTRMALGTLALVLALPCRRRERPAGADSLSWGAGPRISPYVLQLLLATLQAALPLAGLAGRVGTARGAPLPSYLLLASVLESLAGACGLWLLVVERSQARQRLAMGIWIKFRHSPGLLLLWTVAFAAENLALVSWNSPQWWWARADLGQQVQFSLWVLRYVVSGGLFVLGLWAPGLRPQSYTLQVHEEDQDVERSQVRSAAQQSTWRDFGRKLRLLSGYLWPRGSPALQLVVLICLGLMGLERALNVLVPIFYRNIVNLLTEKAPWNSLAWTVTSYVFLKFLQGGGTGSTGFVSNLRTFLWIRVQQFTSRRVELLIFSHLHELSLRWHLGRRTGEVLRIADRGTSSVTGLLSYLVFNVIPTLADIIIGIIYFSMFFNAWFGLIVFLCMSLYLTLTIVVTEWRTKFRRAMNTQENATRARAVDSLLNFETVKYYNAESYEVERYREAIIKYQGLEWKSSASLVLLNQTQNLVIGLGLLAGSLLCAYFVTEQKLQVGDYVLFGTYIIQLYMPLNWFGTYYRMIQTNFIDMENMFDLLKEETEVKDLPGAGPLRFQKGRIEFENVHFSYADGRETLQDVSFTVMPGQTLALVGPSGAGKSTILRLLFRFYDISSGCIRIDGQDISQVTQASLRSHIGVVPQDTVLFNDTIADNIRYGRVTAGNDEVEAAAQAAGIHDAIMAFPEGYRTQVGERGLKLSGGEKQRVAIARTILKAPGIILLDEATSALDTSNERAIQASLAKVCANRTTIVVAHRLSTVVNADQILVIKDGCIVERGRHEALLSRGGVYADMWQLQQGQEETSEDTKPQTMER
Sequence of Integrin beta-1 (Homo sapiens) + Integrin alpha-4 (Homo sapiens) (P05556 whole entry, looked up): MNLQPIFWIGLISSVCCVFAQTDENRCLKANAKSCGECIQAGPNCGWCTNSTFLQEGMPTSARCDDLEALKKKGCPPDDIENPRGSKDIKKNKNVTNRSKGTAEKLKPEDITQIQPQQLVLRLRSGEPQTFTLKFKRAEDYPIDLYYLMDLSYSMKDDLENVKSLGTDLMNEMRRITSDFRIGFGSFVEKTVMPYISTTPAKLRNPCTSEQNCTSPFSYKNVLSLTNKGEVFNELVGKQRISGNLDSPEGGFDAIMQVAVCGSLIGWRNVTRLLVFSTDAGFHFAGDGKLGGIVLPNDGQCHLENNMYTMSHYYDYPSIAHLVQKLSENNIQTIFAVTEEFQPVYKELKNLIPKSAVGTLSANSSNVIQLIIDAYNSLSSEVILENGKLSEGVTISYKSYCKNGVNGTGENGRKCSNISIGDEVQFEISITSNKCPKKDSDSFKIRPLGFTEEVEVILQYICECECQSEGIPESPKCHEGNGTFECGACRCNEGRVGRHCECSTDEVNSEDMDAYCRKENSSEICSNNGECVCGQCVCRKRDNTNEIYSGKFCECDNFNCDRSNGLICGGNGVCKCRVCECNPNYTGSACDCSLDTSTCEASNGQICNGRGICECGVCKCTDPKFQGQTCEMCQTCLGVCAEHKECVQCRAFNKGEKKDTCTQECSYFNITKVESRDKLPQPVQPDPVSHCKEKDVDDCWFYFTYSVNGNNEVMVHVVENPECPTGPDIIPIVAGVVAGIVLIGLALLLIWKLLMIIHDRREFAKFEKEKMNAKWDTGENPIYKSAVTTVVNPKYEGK
Sequence of Integrin beta-1 (Homo sapiens) + Integrin alpha-4 (Homo sapiens) (P13612 whole entry, looked up): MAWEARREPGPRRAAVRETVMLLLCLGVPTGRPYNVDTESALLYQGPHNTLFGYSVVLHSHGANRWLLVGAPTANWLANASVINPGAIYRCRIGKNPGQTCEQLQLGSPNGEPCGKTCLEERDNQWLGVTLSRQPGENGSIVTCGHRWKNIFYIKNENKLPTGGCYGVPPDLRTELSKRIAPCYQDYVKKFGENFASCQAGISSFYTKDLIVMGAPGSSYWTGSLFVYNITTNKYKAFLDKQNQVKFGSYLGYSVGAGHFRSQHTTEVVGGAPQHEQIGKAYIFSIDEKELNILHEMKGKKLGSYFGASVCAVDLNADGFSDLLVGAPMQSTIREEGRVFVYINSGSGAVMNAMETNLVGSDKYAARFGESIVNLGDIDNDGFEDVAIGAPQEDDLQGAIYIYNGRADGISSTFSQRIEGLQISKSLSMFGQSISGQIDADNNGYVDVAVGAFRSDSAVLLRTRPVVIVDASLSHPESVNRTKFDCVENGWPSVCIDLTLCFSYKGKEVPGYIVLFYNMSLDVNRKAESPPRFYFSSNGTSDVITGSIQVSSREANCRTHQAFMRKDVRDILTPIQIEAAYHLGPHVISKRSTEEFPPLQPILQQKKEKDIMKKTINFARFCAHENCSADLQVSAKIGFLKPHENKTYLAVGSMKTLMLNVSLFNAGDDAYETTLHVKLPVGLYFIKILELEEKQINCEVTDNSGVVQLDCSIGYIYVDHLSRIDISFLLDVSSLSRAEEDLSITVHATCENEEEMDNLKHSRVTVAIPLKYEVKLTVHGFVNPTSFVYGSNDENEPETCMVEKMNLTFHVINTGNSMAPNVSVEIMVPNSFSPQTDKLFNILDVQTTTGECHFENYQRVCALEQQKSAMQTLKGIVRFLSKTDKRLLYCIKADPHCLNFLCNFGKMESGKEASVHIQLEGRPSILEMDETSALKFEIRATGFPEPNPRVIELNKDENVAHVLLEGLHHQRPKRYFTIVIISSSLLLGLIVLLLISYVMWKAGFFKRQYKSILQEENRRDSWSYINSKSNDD
Sequence of Beta-2 adrenergic receptor (Homo sapiens) (P07550 whole entry, looked up): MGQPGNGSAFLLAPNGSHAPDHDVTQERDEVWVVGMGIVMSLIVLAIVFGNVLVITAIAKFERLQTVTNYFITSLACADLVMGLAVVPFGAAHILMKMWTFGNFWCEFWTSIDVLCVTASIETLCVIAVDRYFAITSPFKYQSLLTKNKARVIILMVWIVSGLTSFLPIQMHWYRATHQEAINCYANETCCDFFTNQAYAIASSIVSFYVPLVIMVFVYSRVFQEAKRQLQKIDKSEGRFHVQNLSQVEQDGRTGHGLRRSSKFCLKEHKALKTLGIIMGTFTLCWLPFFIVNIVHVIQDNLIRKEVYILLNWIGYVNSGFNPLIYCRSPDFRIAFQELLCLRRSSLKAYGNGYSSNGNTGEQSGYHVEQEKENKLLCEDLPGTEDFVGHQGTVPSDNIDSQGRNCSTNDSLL

CCOC(=O)C1=C(C)NC(C)=C(C(=O)OC)C1c1cccc(Cl)c1Cl (stereo not drawn)
inactive: percent of DMSO control GFP [1] 88.4% | GFP response vs DMSO [2] 125% | percent response of DMSO control [3] 104% | GFP response vs DMSO [4] 79.2% | GFP response, % of DMSO [5] 80.3% | vesicle binding response [6] 193% | inhibition [7] 5.49% | superoxide response (% of plate) [8] 121% | aptamer binding inhibition [9] 6% | response [10] -8.07% | inhibition [11] -0.86% | response [12] -0.17% | binding (% of control) [13] 106% | efflux inhibition (fraction of control) [14] -0.28 | inhibition [15] 9% | differentiation response [16] 0%
65.9%: double positive events [6]

Cn1c(=O)c2[nH]cnc2n(C)c1=O
67.8%: double positive events [6]
inactive: percent of DMSO control GFP [1] 90.9% | GFP response vs DMSO [2] 133% | percent response of DMSO control [3] 96.6% | GFP response vs DMSO [4] 80.9% | GFP response, % of DMSO [5] 87.7% | vesicle binding response [6] 159% | inhibition [7] -1.3% | superoxide response (% of plate) [8] 95.3% | aptamer binding inhibition [9] 4% | response [10] -0.49% | inhibition [11] -6.69% | response [12] -2.04% | binding (% of control) [13] 101% | efflux inhibition (fraction of control) [14] -0.46 | inhibition [15] 9% | differentiation response [16] -2.46%

O=C1Cc2ccccc2C(c2ccccc2)N1 (stereo not drawn)
active: inhibition [11] 56.3% | differentiation response [16] 53%
64.9%: double positive events [6]
inactive: percent of DMSO control GFP [1] 98.8% | GFP response vs DMSO [2] 108% | percent response of DMSO control [3] 101% | GFP response vs DMSO [4] 90.1% | GFP response, % of DMSO [5] 102% | vesicle binding response [6] 449% | inhibition [7] -19.1% | superoxide response (% of plate) [8] 112% | aptamer binding inhibition [9] -3% | response [10] -4.45% | response [12] -7.51% | binding (% of control) [13] 95.9% | efflux inhibition (fraction of control) [14] 0.11 | inhibition [15] 9%

Cc1ccc(Cl)c(Nc2ccccc2C(=O)O)c1Cl
60.7%: double positive events [6]
inactive: percent of DMSO control GFP [1] 98.9% | GFP response vs DMSO [2] 103% | percent response of DMSO control [3] 94.4% | GFP response vs DMSO [4] 114% | GFP response, % of DMSO [5] 98% | vesicle binding response [6] 123% | inhibition [7] 2.29% | superoxide response (% of plate) [8] 95.2% | aptamer binding inhibition [9] 2% | response [10] -14.2% | inhibition [11] 1.34% | response [12] 11.1% | binding (% of control) [13] 103% | efflux inhibition (fraction of control) [14] -0.13 | inhibition [15] 2% | differentiation response [16] -4.99%

NC(=O)C1CCCNC1 (stereo not drawn)
inactive: percent of DMSO control GFP [1] 106% | GFP response vs DMSO [2] 98.7% | percent response of DMSO control [3] 109% | GFP response vs DMSO [4] 98% | GFP response, % of DMSO [5] 105% | vesicle binding response [6] 302% | inhibition [7] 1.59% | superoxide response (% of plate) [8] 104% | aptamer binding inhibition [9] -2% | response [10] 7.03% | inhibition [11] 0.42% | response [12] -3.07% | binding (% of control) [13] 103% | efflux inhibition (fraction of control) [14] 0.11 | inhibition [15] 10% | differentiation response [16] 8.59%
75.5%: double positive events [6]

CN1CCN(CC/C=C2/c3ccccc3Sc3ccc(S(=O)(=O)N(C)C)cc32)CC1
68.4%: double positive events [6]
inactive: percent of DMSO control GFP [1] 102% | GFP response vs DMSO [2] 109% | percent response of DMSO control [3] 94.5% | GFP response vs DMSO [4] 109% | GFP response, % of DMSO [5] 94.8% | vesicle binding response [6] 202% | inhibition [7] 23% | superoxide response (% of plate) [8] 86% | aptamer binding inhibition [9] 4% | response [10] -1.99% | inhibition [11] -4.59% | response [12] 11% | binding (% of control) [13] 84.3% | efflux inhibition (fraction of control) [14] 0.02 | inhibition [15] 28% | differentiation response [16] -13.3%

Cc1ncoc1C(=O)N1CCCC(C(=O)c2ccc(-c3ccccc3)c(F)c2)C1 (stereo not drawn)
49.9%: double positive events [6]
inactive: percent of DMSO control GFP [1] 102% | GFP response vs DMSO [2] 121% | percent response of DMSO control [3] 112% | GFP response vs DMSO [4] 76.5% | GFP response, % of DMSO [5] 94% | vesicle binding response [6] 220% | inhibition [7] -3.24% | superoxide response (% of plate) [8] 110% | aptamer binding inhibition [9] 8% | response [10] -19.4% | inhibition [11] 4.25% | response [12] -6.69% | binding (% of control) [13] 101% | efflux inhibition (fraction of control) [14] 0.01 | inhibition [15] 12% | differentiation response [16] 0.82%

NCCCC(N)(C(=O)O)C(F)F (stereo not drawn)
inactive: percent of DMSO control GFP [1] 93.5% | GFP response vs DMSO [2] 99.7% | percent response of DMSO control [3] 98.6% | GFP response vs DMSO [4] 107% | GFP response, % of DMSO [5] 112% | vesicle binding response [6] 174% | inhibition [7] 5.61% | superoxide response (% of plate) [8] 105% | aptamer binding inhibition [9] 3% | response [10] 5.08% | inhibition [11] 13.1% | response [12] -10.9% | binding (% of control) [13] 97.7% | efflux inhibition (fraction of control) [14] -0.135 | inhibition [15] -5% | differentiation response [16] -4.57%
62.2%: double positive events [6]

CCN1CCn2c3c(c4cc(Cl)ccc42)CCCC31 (stereo not drawn)
inactive: percent of DMSO control GFP [1] 99.3% | GFP response vs DMSO [2] 102% | percent response of DMSO control [3] 97.7% | GFP response vs DMSO [4] 107% | GFP response, % of DMSO [5] 116% | vesicle binding response [6] 154% | inhibition [7] -10.5% | superoxide response (% of plate) [8] 106% | aptamer binding inhibition [9] 5% | response [10] -10.7% | inhibition [11] -7.04% | response [12] 3% | binding (% of control) [13] 104% | efflux inhibition (fraction of control) [14] -0.09 | inhibition [15] -8% | differentiation response [16] -21.7%
62.3%: double positive events [6]
